From PubChem BioAssay (EPA / NIEHS)
Inconclusive results are not listed. Activity calls are given as the source filed them. How the source made its calls, unless noted: active means hit-call score of the fitted dose curve at least 0.9, where 1 is the maximum; inconclusive means response in the unintended direction; inactive means score below 0.9.

Assays:
[1] = Tanguay_ZF_120hpf_PIG_legacy: (Legacy) Oregon State University Tanguay Lab 120 Hour Post-fertilization zebrafish Assay for Pigmentation Malformation (AID 2283650)
In short: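 Dechorionated Tropical 5D wild-type embryos, one per well from 6 hpf, statically exposed at 28C in the dark until 120 hpf, 0.64% DMSO final. Pigmentation scored present/absent by brightfield microscopy; dead embryos not scored; fitted versus DMSO.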

[2] = Tanguay_ZF_120hpf_SWIM_legacy: (Legacy) Oregon State University Tanguay Lab 120 Hour Post-fertilization zebrafish Assay for Swim Bladder Malformation (AID 2283654);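 further: swim bladder malformation in each larva scored yes or no under brightfield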
In short: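 Dechorionated wild-type Tropical 5D zebrafish embryos, one per well from 6 hpf, were statically exposed at 28C until 120 hpf in 0.64% DMSO. Swim bladder malformation scored as present/absent by brightfield microscopy; not scored in dead larvae.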

[3] = Tanguay_ZF_120hpf_NC_legacy: (Legacy) Oregon State University Tanguay Lab 120 Hour Post-fertilization zebrafish Assay for Notochord and Tail Malformation (AID 2283656)
In short: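 Dechorionated 5D zebrafish, 1/well from 6 hpf; static exposure to 120 hpf, 28C, sealed, dark; final DMSO 0.64% v/v. NC scored binary (present/absent); dead embryos not scored. Fit vs DMSO baseline, gain direction.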

[4] = Tanguay_ZF_120hpf_ActivityScore_legacy: (Legacy) Oregon State University Tanguay Lab 120 Hour Post-fertilization zebrafish Assay Score for Activity (AID 2283742)
In short: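 Dechorionated Tropical 5D embryos, one per well from 6 hpf, statically exposed to 120 hpf at 28 °C in 0.64% DMSO. Mortality and malformations scored binary by brightfield microscopy; activity score combines 18 endpoints, fitted positively versus DMSO.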

[5] = Tanguay_ZF_120hpf_CIRC_legacy: (Legacy) Oregon State University Tanguay Lab 120 Hour Post-fertilization zebrafish Assay for Circulatory Malformation (AID 2283651)
In short: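 Using wild-type Tropical 5D zebrafish, we exposed dechorionated embryos from 6 to 120 hpf in embryo medium with 0.64% DMSO. Circulatory defects were scored as present or absent; 5uM trimethyltin chloride served as positive control.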

[6] = Tanguay_ZF_120hpf_TR_legacy: (Legacy) Oregon State University Tanguay Lab 120 Hour Post-fertilization zebrafish Assay for Touch Response (AID 2283667)
In short: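 Tropical 5D wild-type zebrafish embryos statically exposed to 120 hpf at 28°C, sealed and dark-covered, 0.64% DMSO final; touch response scored as present/absent by brightfield microscopy at 120 hpf. Trimethyltin chloride 5 uM positive control; dead embryos not scored.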

[7] = Tanguay_ZF_120hpf_TRUN_legacy: (Legacy) Oregon State University Tanguay Lab 120 Hour Post-fertilization zebrafish Assay for Truncated Body (AID 2283655)
In short: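 Truncated body is recorded as a binary endpoint at 120 hpf by brightfield imaging of wild-type 5D larvae. Exposure runs statically from 6 hpf at 28C with 0.64% DMSO; embryos dying earlier are not scored.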

[8] = CCTE_Padilla_ZF_144hpf_TERATOSCORE: (Legacy) CCTE's 144 Hour Post-fertilization zebrafish Assay Teratoscore, Padilla Lab (AID 2283679; active means hit-call score of the fitted dose curve at least 0.9, where 1 is the maximum; inactive means score below 0.9;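 on AC50: zebrafish embryos with chorions exposed by immersion from 6-8 hpf to 5 dpf with daily renewal; teratogenicity score from eye scoring of death hatching and malformations at 144 hpf; higher score means more developmental defects relative to DMSO baseline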)
In short: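 Larvae scored by eye at 144 hpf for death, hatching and malformations after a day in clean Hanks'. Before that, daily-renewed exposure at 80 uM (0.4% DMSO, 26C) from roughly 6-8 hpf through 5 dpf, 4 embryos per chemical.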

[9] = STM_H9_OrnithineISnorm_perc: Stemina devTOX quickPredict H9 human embryonic stem cell (hESC)-based Assay for Ornithine (ORN) Metabolite Biomarker, Normalized (AID 2283712; active means hit-call score of the fitted dose curve at least 0.9, where 1 is the maximum; inactive means score below 0.9;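 further: ornithine released into spent medium during last day measured by mass spectrometry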)
In short: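 Cells: undifferentiated H9 hESC. Dosing: 72 h, media replaced every 24 h. Sample: final 24-h conditioned media, 40% acetonitrile. Read: UPLC-HRMS ornithine area vs 13C standard, % DMSO control.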

[10] = STM_H9_CystineISnorm_perc: Stemina devTOX quickPredict H9 human embryonic stem cell (hESC)-based Assay for Cystine (CYSS) Metabolite Biomarker, Normalized (AID 2283713; active means hit-call score of the fitted dose curve at least 0.9, where 1 is the maximum; inactive means score below 0.9)
In short: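 Secreted cystine was measured by UPLC-HRMS in H9 hESC medium after 72h compound exposure with 24-hourly replenishment. Values are standard-normalized areas relative to 0.1% DMSO.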

[11] = CEETOX_H295R_MTT_cell_viability: Viability Assessment in the CeeTox HT-H295R MTT Assay (AID 2283718; active means hit-call score of the fitted dose curve at least 0.9, where 1 is the maximum; inactive means score below 0.9)
In short: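 Human H295R adrenal cells, prestimulated 48 h with 10 uM forskolin, were exposed 48 h to chemicals in 0.1% DMSO. Viability was measured in the same wells by MTT (0.5 mg/ml, 4 h, 37 C), absorbance 570/650 nm, as percent of controls.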

[12] = system: Thyroperoxidase (TPO), gene 54314; test: CCTE_Simmons_AUR_rTPO: CCTE's Amplex UltraRed Assay for Thyroperoxidase (TPO) Inhibition, Simmons Lab (AID 2283662);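 further: potency for loss of signal meaning inhibition of peroxidase activity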
In short: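 Rat thyroid microsomes (5 ug protein) were incubated with test compound (8 concentrations, 5 nM–87.5 uM final, 0.5% DMSO), 25 uM Amplex UltraRed and 300 uM H2O2 in 200 mM phosphate buffer for 30 min at 37C in the dark; fluorescence read at 544/590 nm.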

[13] = CCTE_Simmons_CellTiterGLO_HEK293T: Viability Assessment in CCTE's Assays for Thyroperoxidase (TPO) Inhibition, Simmons Lab (AID 2283665);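 further: cells exposed to compound for 24 h before readout; actives reduce ATP signal below DMSO vehicle meaning cytotoxicity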
In short: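 Cytotoxicity counter-screen: human HEK293T cells in low-serum (1% FBS) medium receive test chemical, 5 nM to 87.5 uM final, for 24 h; ATP is quantified by luciferase luminescence.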

CC(C)CC(C)O (stereo unspecified)
outcome [1]: inactive | outcome [2]: inactive | outcome [3]: inactive | outcome [4]: inactive

CCCCCCCC/C=C\CCCCCCCC(=O)OC[C@@H](O)[C@H]1OC[C@H](O)[C@H]1O
outcome [1]: inactive | outcome [5]: inactive | outcome [2]: inactive | outcome [3]: inactive | outcome [6]: inactive | outcome [4]: inactive

OCc1ccccc1
outcome [5]: inactive | outcome [2]: inactive | outcome [7]: inactive | outcome [3]: inactive | outcome [6]: inactive | outcome [8]: inactive | outcome [4]: inactive

COc1cc(C(C)C)c2c(c1)S(=O)(=O)N(COc1cc(=O)n3cccc(OCCN4CCCCC4)c3n1)C2=O
outcome [5]: inactive | outcome [2]: inactive | outcome [7]: inactive | outcome [3]: inactive | outcome [6]: inactive | AC50 [8]: 15.5 µM (active) | AC50 [4]: 7.72 µM (active)

O=C(O)c1cccc(C(=O)O)c1
outcome [1]: inactive | outcome [5]: inactive | outcome [2]: inactive | outcome [7]: inactive | outcome [3]: inactive | outcome [6]: inactive | outcome [4]: inactive

CC[C@H](C)C(=O)O[C@H]1C[C@H](O)C=C2C=C[C@H](C)[C@H](CC[C@@H](O)C[C@@H](O)CC(=O)O)[C@H]21
outcome [5]: inactive | outcome [2]: inactive | outcome [7]: inactive | outcome [3]: inactive | outcome [6]: inactive | outcome [8]: inactive | outcome [9]: inactive | outcome [10]: inactive | outcome [11]: inactive | outcome [4]: inactive

CCCCOC(=O)c1ccccc1
outcome [2]: inactive | outcome [7]: inactive | outcome [3]: inactive | outcome [6]: inactive | AC50 [8]: 59.1 µM (active) | outcome [4]: inactive

CC1(C)C(=O)N(Cl)C(=O)N1Cl
outcome [5]: inactive | outcome [2]: inactive | outcome [7]: inactive | outcome [3]: inactive | outcome [6]: inactive | outcome [4]: inactive

C[C@]12C=CC(=O)C=C1CC[C@H]1[C@@H]3C[C@@H](O)[C@](O)(C(=O)CO)[C@@]3(C)C[C@H](O)[C@@]12F
outcome [2]: inactive | outcome [7]: inactive | outcome [3]: inactive | outcome [6]: inactive | outcome [9]: inactive | outcome [10]: inactive | outcome [11]: inactive | AC50 [4]: 0.00064 µM (active)

O=S(=O)(O)c1ccc(N=Nc2c(O)ccc3cc(S(=O)(=O)O)ccc23)cc1
outcome [5]: inactive | outcome [2]: inactive | outcome [3]: inactive | outcome [6]: inactive | outcome [11]: inactive | outcome [4]: inactive

C=CCc1cc(S(=O)(=O)c2ccc(O)c(CC=C)c2)ccc1O
outcome [5]: inactive | outcome [2]: inactive | outcome [7]: inactive | AC50 [12]: 14.6 µM (active) | AC50 [13]: 79.5 µM (active) | outcome [6]: inactive | AC50 [8]: 60 µM (active) | outcome [11]: inactive | outcome [4]: inactive

OC[C@H]1O[C@@](CO)(O[C@H]2O[C@H](CO)[C@@H](O)[C@H](O)[C@H]2O)[C@@H](O)[C@@H]1O
outcome [2]: inactive | outcome [7]: inactive | outcome [3]: inactive | outcome [6]: inactive | outcome [4]: inactive
